Experimental data taken from PubChem BioAssay AID485346 (Sanford-Burnham Center for Chemical Genomics, 2010).
In all, about 330,000 compounds went through this assay and about 10,000 (3%) were called active.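 Rule for the calls: active = inhibition of at least 50% at 8 µM in the primary screen; inactive = the rest.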 Only a selection was taken, and actives are over-represented in it overall.

What follows are molecules tested against Protein Mdm4 (Homo sapiens) + E3 ubiquitin-protein ligase Mdm2 (Homo sapiens) (UniProt O15151+Q00987) (assay: disruptors of Mdm2/MdmX RING complex – cell-based, luminescence, split luciferase, SaOS-2, uHTS, primary screen (AID 485346)). Details: SaOS-2 split-luciferase Mdm2/MdmX complementation, at 8 µM, stronger effect = higher value.
Protein Mdm4 (Homo sapiens) + E3 ubiquitin-protein ligase Mdm2 (Homo sapiens), sequence (O15151 whole entry, looked up): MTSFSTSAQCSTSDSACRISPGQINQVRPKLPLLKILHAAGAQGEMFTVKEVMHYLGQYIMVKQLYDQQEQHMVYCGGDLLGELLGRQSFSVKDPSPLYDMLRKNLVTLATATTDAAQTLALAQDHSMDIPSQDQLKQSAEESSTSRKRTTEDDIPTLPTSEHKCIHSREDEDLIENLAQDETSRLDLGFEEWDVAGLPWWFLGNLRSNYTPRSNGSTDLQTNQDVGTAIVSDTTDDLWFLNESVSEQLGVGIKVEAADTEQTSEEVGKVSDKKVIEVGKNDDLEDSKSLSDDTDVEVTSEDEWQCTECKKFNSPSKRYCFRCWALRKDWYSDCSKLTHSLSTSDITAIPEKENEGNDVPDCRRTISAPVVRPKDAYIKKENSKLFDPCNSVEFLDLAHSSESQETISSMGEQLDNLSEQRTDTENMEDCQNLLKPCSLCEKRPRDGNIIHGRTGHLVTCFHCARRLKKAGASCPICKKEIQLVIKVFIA
Protein Mdm4 (Homo sapiens) + E3 ubiquitin-protein ligase Mdm2 (Homo sapiens), sequence (Q00987 whole entry, looked up): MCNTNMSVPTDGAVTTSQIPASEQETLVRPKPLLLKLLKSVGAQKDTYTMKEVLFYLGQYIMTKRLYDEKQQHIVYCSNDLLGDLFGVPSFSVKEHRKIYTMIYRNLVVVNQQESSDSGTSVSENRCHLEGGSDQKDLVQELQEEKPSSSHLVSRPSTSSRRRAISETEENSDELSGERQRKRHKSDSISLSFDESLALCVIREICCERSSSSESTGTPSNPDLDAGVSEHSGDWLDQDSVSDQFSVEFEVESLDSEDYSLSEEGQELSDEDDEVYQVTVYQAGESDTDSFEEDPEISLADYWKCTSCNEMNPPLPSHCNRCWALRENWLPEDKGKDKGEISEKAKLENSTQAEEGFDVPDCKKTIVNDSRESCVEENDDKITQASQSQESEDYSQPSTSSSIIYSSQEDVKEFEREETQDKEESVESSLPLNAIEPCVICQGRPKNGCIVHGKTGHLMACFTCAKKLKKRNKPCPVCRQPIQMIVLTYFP

inhibition, inactive:
O=C(NCc1cccs1)c1ccc2c(c1)ncn2C1CCCC1 -11.4%
CCC(C(=O)NCc1cccnc1)n1nc(C)c2sc3ccccc3c2c1=O (stereo unspecified) 20.9%
COCCCNC(=S)NC(=O)c1ccccc1 -18.2%
CCc1ccc(C(=O)N2CCN(S(=O)(=O)c3sc(C(=O)O)c(C)c3C(=O)O)CC2)cc1 -9.23%
COc1ccc(CCNC(=O)C2CCCN(S(=O)(=O)c3ccc(OC)cc3)C2)cc1 (stereo unspecified) 31.8%
CC(C)=CCc1c(O)c(CC=C(C)C)c2occ(-c3ccc(O)cc3)c(=O)c2c1O 45.8%
COC(=O)C(C(=O)Nc1cccc(C)n1)C1CCCCCC1 (stereo unspecified) 10.4%
Cc1cc(C(=O)COC(=O)CCCN2C(=O)c3ccccc3C2=O)c(C)n1C 6.08%
CCC(CO)Oc1cc(NCc2ccccc2)c2ncn(C3CCCC3)c2c1 (stereo unspecified) 7.28%
O=c1c2c(ncn1Cc1ccccc1)nc1n2CCC1 19.7%
COc1ccc(CNC(=O)C2CCCC2)cc1 1.84%
CCN1CCN(c2ccc(S(=O)(=O)N3CCCCC3)cc2NC(=O)c2cccc(NC(C)=O)c2)CC1 12%
COc1ccc(C2CC(=O)Oc3ccc(C(C)(C)C)cc32)cc1 (stereo unspecified) 21.6%
C/C(=N/Nc1ccc(Cl)cc1)c1cnnc(-c2ccccc2)n1 -8.35%
COc1cccc(OC)c1C(=O)Nc1ccc2c(c1)n(C)c(=O)n2C 6.22%
COC(=O)CCCCCN1C(=O)NC(c2ccc(-c3ccccc3)cc2)C(C(=O)OCc2ccccc2)=C1C (stereo unspecified) 22.2%
COc1ccc(Br)cc1C(=O)Nc1cccc(C)c1C -15.3%
CCS(=O)(=O)c1ccc2c(c1)N(S(=O)(=O)c1ccccc1)CC(C(=O)O)O2 (stereo unspecified) -32%
Cc1cc(NC(=O)CCC(=O)N(Cc2ccccc2)C(C(=O)NC2CCCC2)c2ccc(C)o2)no1 (stereo unspecified) 16.1%
CC[C@]1(C(=O)OC)[C@H]2C(=O)N(C)C(=O)[C@H]2[C@H]2CN(C)C(=NCc3ccccc3)N21 15.5%

inhibition, active:
CC[C@]1(C(=O)OC)[C@H]2C(=O)N(Cc3ccccc3)C(=O)[C@H]2[C@H]2CN=C(SCc3ccc(C#N)cc3)N21 93%
CN(C)CC(O)COc1ccc(C(C)(C)c2ccc(OCC(O)CN(C)C)cc2)cc1 (stereo unspecified) 97.5%
Cc1cc(C(=O)NC2CCCc3c2cnn3-c2cccc(C)c2C)c(C)o1 (stereo unspecified) 68%
CNC[C@H](CC1CCCCC1)NC[C@H](NCCC1CCCC1)[C@H](C)O 99.7%
COc1cccc2cc(C(N)=O)/c(=N\NC(=O)c3ccccc3)oc12 56.6%
CC(C)(C)OC(=O)N1CCC(NC(=O)c2[nH]cnc2C(=O)N[C@@H](Cc2ccccc2)C(=O)OCc2ccccc2)CC1 65.6%
